Data from the antibiotic and cytotoxicity screens of Wong et al. (2023).
The whole screen tested about 39,000 compounds, of which about 500 (1.3%) were called active. Only a selection was taken, and actives are over-represented in it overall.

These molecules were tested on S. aureus RN4220 (assay: growth inhibition call (relative growth <= 0.2)). Conditions: 50 µM.

**Q.** Which growth inhibition call does the source give for `COc1ccc(S(=O)(=O)Nc2ccc3c(c2)CC(=O)N([C@@H](C)CO)C[C@@H](C)[C@@H](CN(C)S(=O)(=O)c2cn(C)cn2)O3)cc1` here?
**A.** inactive

**Q.** For `Clc1ccc(CSC(Cn2ccnc2)c2ccc(Cl)cc2Cl)cc1.O=[N+]([O-])O` (stereo not given), which growth inhibition call is on record?
**A.** inactive

**Q.** With `COc1ccc2c(c(Br)c(C(=O)O)n2CCCOc2cccc3ccccc23)c1-c1ccccc1C` as the molecule, how does the growth inhibition call read?
**A.** active

**Q.** For `C[C@@H]1CN([C@H](C)CO)C(=O)c2cc(NC(=O)C3CCCCC3)ccc2O[C@@H](C)CCCCO[C@@H]1CN(C)C(=O)Nc1ccccc1`, which growth inhibition call is on record?
**A.** inactive

**Q.** `C[C@@H]1CN([C@H](C)CO)C(=O)c2cc(NC(=O)Nc3cccc4ccccc34)ccc2O[C@H]1CN(C)S(=O)(=O)c1ccccc1` was tested. Which growth inhibition call did it give?
**A.** inactive

**Q.** For `COc1ccc2c3c([nH]c2c1)[C@H](CO)N(C[C@]13CN(CCc2ccccc2)C1)C(=O)CN1CCOCC1`, which growth inhibition call is on record?
**A.** inactive

**Q.** With `CC(C)NC(=O)Nc1ccc2c(c1)CC(=O)N([C@H](C)CO)C[C@@H](C)[C@@H](CN(C)Cc1ccc(Oc3ccccc3)cc1)O2` as the molecule, how does the growth inhibition call read?
**A.** inactive

**Q.** For `CCC=C(C(=O)NC1C(=O)N2C(C(=O)OCOC(=O)C(C)(C)C)=C(COC(N)=O)CSC12)c1csc(N)n1.Cl` (stereo not given), which growth inhibition call is on record?
**A.** inactive

**Q.** With `C[C@@H]1CCCCO[C@@H](CN(C)C(=O)Nc2ccc(C(F)(F)F)cc2)[C@H](C)CN([C@H](C)CO)C(=O)c2cc(N(C)C)ccc2O1` as the molecule, how does the growth inhibition call read?
**A.** inactive

**Q.** For `Cc1onc(-c2ccccc2)c1CN`, which growth inhibition call is on record?
**A.** inactive

**Q.** How did the growth inhibition call turn out when `CCc1ccc(OC[C@@H](O)CN)cc1` was run?
**A.** inactive

**Q.** With `O=C(C[C@@H]1CC[C@@H]2[C@H](COC[C@H](O)CN2C(=O)Nc2ccc(Cl)c(Cl)c2)O1)NCc1ccncc1` as the molecule, how does the growth inhibition call read?
**A.** inactive

**Q.** How did the growth inhibition call turn out when `Cc1cc(CN)cc(C)c1NC(=O)c1ccc(-c2cc(Cl)ccc2Cl)o1` was run?
**A.** active

**Q.** With `COc1cc(Cc2cc3c(c(CCc4ccccc4)n2)[Si](C(C)C)(C(C)C)O[C@H]3c2ccccc2)cc(OC)c1OC` as the molecule, how does the growth inhibition call read?
**A.** active

**Q.** How did the growth inhibition call turn out when `COC1(NC(=O)C(C(=O)[O-])c2ccc(O)cc2)C(=O)N2C(C(=O)[O-])=C(CSc3nnnn3C)COC21.[Na+].[Na+]` (stereo not given) was run?
**A.** active

**Q.** With `COc1ccc([C@@H](NC(=O)C2CCN(CCOc3ccc(Cl)cc3Cl)CC2)c2ccco2)cc1` as the molecule, how does the growth inhibition call read?
**A.** inactive
